Rows were chosen to be rich in hits. Some 13% of all compounds tested hit in one or more screens of this group.
HCMV inh: blocks human cytomegalovirus replication; actives 4.5% (n = 410,000); HFF cells, HCMV-luciferase reporter, 72 h; active compounds read low; AID 1259415; activity change, negative = inhibition, % at 57.5 µM; in the data active = activity change below about -60%; inconclusive = no clear call, values can overlap the other calls; inactive = above about -39%
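HFF cells seeded 16 h at 37C, treated with compounds, infected with luciferase-reporter HCMV at MOI 1 PFU/cell; luciferase read at 72 h post infection, normalized to buffer-only and Salinomycin controls.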
Pf growth 96h: inhibits malaria parasite growth, 96 h | P. falciparum luciferase reporter growth, 96 h | Potency, µM (highest dose often 28.7 µM), for inactives: at the top dose activity change, negative = inhibition, actives largely listed as inhibitors | actives 6.9% (n = 320,000); also: potency is read from the fitted curve at half-maximal effect
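Compounds incubated with erythrocytes infected by luciferase-expressing P. falciparum (2% hematocrit, 0.05% parasitemia final) for 96 hours, 37 C in 5% CO2. Growth inhibition scored as decreased luciferase luminescence.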
HCV inh: blocks hepatitis C virus; Huh7.5.1 HCVcc-Cre infection, luciferase reporter, 44 h; Potency, µM (highest dose often 41.8 µM), without a hit: at the highest dose activity change, negative = inhibition, usual class: inhibitors; actives 3.4% (n = 340,000); also: potency is read from the fitted curve at half-maximal effect
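Cells (1,000/well) were plated 4 h before compound, then infected with HCVcc-Cre virus (~0.5 moi). After 44 h further culture, infection was read as luciferase luminescence following a 15 min substrate incubation at room temperature.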
Pf growth 48h: P. falciparum growth inhibition at 48 hours (one generation). actives 5.9% (n = 310,000). Potency, µM (titrated, usually from 28.7 µM), for the others: at the top dose activity change, negative = inhibition, most hits filed as inhibitors. P. falciparum luciferase growth in erythrocytes, 48 h; also: potency is read from the fitted curve at half-maximal effect
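Growth was read as firefly luciferase luminescence after a 48 h, 37 C, 5% CO2 exposure of compounds to reporter-bearing P. falciparum cultures (0.1% parasitemia, 2% hematocrit final) in Albumax-supplemented RPMI 1640.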
Numbers without * were called inactive; u = inconclusive; x = no result given; [ ] = another dose, or the depositor's remark. Unless noted, calls follow the shape of the dose curve; as a rule, active = well fitted inhibition curve with a large enough effect; inconclusive = small, poorly fitted or top-dose-only effect, or another doubt; inactive = no such curve, though single readings can be large or run the other way. % is scaled to controls: 0 for no effect and ±100 for the full control effect.

SMILES	HCMV inh	Pf growth 96h	HCV inh	Pf growth 48h
N#C/C(=C/c1ccc(Br)o1)C(N)=S	x	12µM*	x	u
CC1(C(=O)N2Cc3ccccc3C2)CCN1C(=O)C1(c2ccc(Cl)cc2)CC1 (stereo unspecified)	-31	x	x	x
CCS(=O)(=O)N1CCCC(C(=O)NCCOC)C1 (stereo unspecified)	14	x	x	x
Cc1ccccc1C(=O)Nc1sc2c(c1C(=O)NCc1ccco1)CCC(C(C)(C)C)C2 (stereo unspecified)	-20	x	x	x
COC(=O)c1ccccc1NC(=O)c1cn2c3c(ccc(Cl)c3c1=O)OC(C)C2 (stereo unspecified)	0	x	x	x
CC1CCCCN1Cc1c(O)ccc2c(=O)c(-c3ccc(Br)cc3)coc12 (stereo unspecified)	u	5.9µM*	-17%	7.4µM*
c1ccc2c(c1)CC/C2=N/Nc1nc2ccccc2[nH]1	-112*	u	u	2.6µM*
CC1C(=O)N2CCCc3cc(NC(=O)C(=O)NCCc4ccccc4)cc1c32 (stereo unspecified)	-14	13µM*	10%	u
COc1cc2c(cc1O)CCN[C@@]21CS[C@H]2c3c(OC(C)=O)c(C)c4c(c3C(COC1=O)N1C2C2c3c(cc(C)c(OC)c3O)CC([C@@H]1O)N2C)OCO4 (stereo partly specified)	x	2.1µM*	x	0.0005µM*
COc1ccc(-c2cc3nc(-c4ccccc4)cc(N4CCCC(O)C4)n3n2)cc1 (stereo unspecified)	-30	-8%	6.3µM*	8.3µM*
CN(CCOc1ccccc1)CC(=O)Nc1ccc(Cl)cc1[N+](=O)[O-]	-8	19%	1%	4%
CC(=O)OCC(=O)[C@@]12OC3(CCCC3)OC1CC1C3CCC4=CC(=O)C=C[C@@]4(C)[C@]3(F)C(O)C[C@]12C (stereo partly specified)	x	9.5µM*	x	15µM*
COc1ccc(S(=O)(=O)N2CCCCC2)cc1NC(=O)CCc1cc(OC)c(OC)c(OC)c1	0	x	-8%	x
O=C(NCCc1ccccc1)C(c1ccncc1)N(C(=O)c1csnn1)C1CC1 (stereo unspecified)	0	12µM*	17%	-17%
CC(C)CCNC(=O)COc1ccc(N(C)S(=O)(=O)c2ccc(F)cc2)cc1	-87*	-20%	-7%	-43%
Clc1ccc(C(c2ccccc2)N2CCNCC2)cc1 (stereo unspecified)	45	u	11µM*	x
COc1cccc(CNC(=O)C2CCN(C(=O)c3cnn(-c4ccccc4)c3-n3cccc3)CC2)c1	-8	x	x	x
Cc1cc(Br)ccc1NC(=O)c1cc2c(=O)n(C)c3cc(Cl)ccc3c2s1	12	x	x	x
Nc1ccc2c(c1)OCCOCCOCCOCCOCCO2	-17	5.9µM*	9%	188%
CCOC(=O)c1sc(NC(=O)c2ccccc2C(=O)O)c(C(=O)OCC)c1C	-17	u	u	u
CC1CN(C2=NC(=O)/C(=C3/C(=O)N(Cc4ccc(F)cc4)c4ccccc43)S2)CC(C)O1 (stereo unspecified)	10	5.9µM*	-6%	u
CCCc1cc(C(=O)Nc2c(C)n(C)n(-c3ccccc3)c2=O)no1	106	9.3µM*	5%	x
Cc1ccc(C(C(=O)NC(C)(C)C)N(CC2CCCO2)C(=O)CCC(=O)Nc2ccccn2)cc1 (stereo unspecified)	1	-50%	16%	-11%
COc1ccc(N2CC(NC(=O)COc3ccc(F)cc3)CC2=O)cc1OC (stereo unspecified)	-25	x	x	x
COc1ccc(C(=O)c2oc3ccccc3c2NC(=O)c2nc(SC)ncc2Cl)cc1Cl	12	x	x	x
SMILES	HCMV inh	Pf growth 96h	HCV inh	Pf growth 48h
CCOC(=O)c1nnn(CC(=O)N2N=C(c3cc(C)ccc3C)CC2c2ccc(OC)cc2)c1C(=O)OCC (stereo unspecified)	27	9.3µM*	-1%	15µM*
COc1cccc(C(C(=O)NC2CCCCC2)N(C(=O)c2ccccn2)c2cccnc2)c1 (stereo unspecified)	-14	1.7µM*	17%	-2%
Cc1c(NC(=O)CCC(=O)N2CCCCC2)c(=O)n(-c2ccccc2)n1C	-8	0.83µM*	-3%	1%
O=C(CN1CCCCC1)Nc1cccc(Oc2ccccc2)c1	14	u	-4%	x
COc1ccc(N(CC(=O)NCc2ccco2)C(=O)CNS(=O)(=O)c2ccc(Cl)cc2)cc1	-20	2.1µM*	3%	-11%
Cc1ccc(S(=O)(=O)Nc2c(C)n(C)n(-c3ccccc3)c2=O)cc1C(=O)NCc1ccco1	-27	x	32µM*	x
CC1=CC(C)(C)Nc2ccc(OC(=O)CN3C(=O)CCC3=O)cc21	-94*	x	11µM*	10µM*
Cc1ccc(C(=O)Nc2ccc(N3CCN(S(C)(=O)=O)CC3)cc2)cc1C	27	u	-1%	39%
COc1ccc(C)cc1NC(=O)C1CCCN(c2ncnc3onc(C)c23)C1 (stereo unspecified)	-22	x	x	x
CCOC(=O)C1CCCN(S(=O)(=O)c2ccc3[nH]c(=O)ccc3c2)C1 (stereo unspecified)	10	x	x	x
Cc1ccc(CN2CCC(c3nc4ccc(Cl)cc4[nH]3)CC2)cc1	-20	u	11µM*	8.3µM*
O=S(=O)(Nc1cc(F)ccc1F)c1ccc2[nH]c3c(c2c1)CCCC3	12	x	x	x
O=C(c1ccccc1[N+](=O)[O-])N1CCN(c2ccc(N3CCOCC3)nn2)CC1	-5	-5%	-11%	-17%
CC(C)(C)c1ccc(C2=CC(c3ccccc3F)n3ncnc3N2)cc1 (stereo unspecified)	0	x	8%	x
CCOc1ccc2[nH]cc(C(=O)O)c(=O)c2c1	-12	x	20%	8%
Cc1ccc(C)c(NC(=S)NCCc2c[nH]c3ccccc23)c1	-78*	u	u	u
COc1cccc(CC(=O)Nn2c(C)nc3ccccc3c2=O)c1	25	-20%	4%	3%
CCc1ccccc1NC(=O)c1sc(-n2nc(C)c(Cc3ccccc3)c2C)nc1C	19	x	x	x
COc1ccc(NC(=O)N2CCN(S(=O)(=O)c3ccc4c(ccn4C)c3)CC2)c(OC)c1	-8	x	x	x
CC1CCCC(C)N1C(=O)c1ccc(S(=O)(=O)NCc2ccco2)cc1 (stereo unspecified)	-76*	-8%	11%	-15%
CCOC(=O)c1c(NC(=O)CN(CC)CC)sc2c1CCC2	76	33%	u	12µM*
Cc1ccc(Cl)cc1NC(=O)CCS(=O)(=O)c1cccc2nonc12	-5	36%	5%	3%
CC(=O)Nc1ccc(S(=O)(=O)c2ccnc3cc(Cl)ccc23)cc1	-83*	x	x	x
CCCCNC(=O)c1ccc2c(SCC(=O)O)c3c(nc2c1)CCCC3	7	u	-23%	0%
O=C(CCn1c2c(c3ccccc31)CCCC2)NNC(=O)c1ccc([N+](=O)[O-])cc1	-10	-2%	u	-2%
SMILES	HCMV inh	Pf growth 96h	HCV inh	Pf growth 48h
C#CCOCCOCCOCCNc1nc(N2CCN(C(=O)[C@H]([C@@H](C)CC)n3cc(CCCN=C(N)N)nn3)CC2)nc(N2CCN(C(=O)[C@H](CCCCN)n3cc(CCCC)nn3)CC2)n1	-15	12µM*	-9%[8.37 µM]	u
CC(=O)N(C)C(c1ccc(N(C)C)cc1)c1nnnn1-c1c(C)cccc1C (stereo unspecified)	u	5.2µM*	11%	5.2µM*
CCc1ccc(N2CC(C)Cn3c2nc2c3c(=O)n(CC(=O)O)c(=O)n2C)cc1 (stereo unspecified)	10	x	x	x
C/C(=N\NC(=O)c1ccc(Cl)cc1)c1ccc(Br)s1	-20	2.6µM*	-8%	7.4µM*
Cc1onc(-c2c(Cl)cccc2Cl)c1C(=O)N=S(C)(=O)c1ccccc1 (stereo unspecified)	23	10µM*	13%	u
Cc1cc(C)c(NC(=O)Cn2nnc(C(=O)Nc3ccc(F)cc3F)c2N)c(C)c1	-28	2.6µM*	5%	23%
CCOc1ccc(C(=O)Nc2ccc3c(c2)N(C(C)=O)CCC3)cc1OCC	2	x	x	x
S=C(NCC1CCCO1)Nc1ccc(Cl)cc1Cl (stereo unspecified)	24	u	6%	77%
